Reference: PubChem BioAssay AID1159580 (chemical genetic matrix, 2015)
The campaign covered roughly 5,500 compounds. About 2,000 (36%) were called active. Roughly 18% stayed inconclusive and do not appear here. Cut-off read from the data, not from the text of the source: active = normalized growth mostly below about 0.91 (no sharp cut-off); inconclusive = no clear call, values can overlap the other calls; inactive = mostly above about 0.92. Some of the results follow.

Test: chemical genetic growth profiling, strain panel (AID 1159580);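 note: tested at 20 µM; growth read once vehicle control cultures reached saturation at 30 °C; 1 = growth at the plate median or of vehicle wells; lower values mean less growth of the strain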
Settings: growth OD

Measured: normalized growth

O=C(O)CCCCC1SCC2NC(=O)NC21 (centres undefined)
inactive: S. cerevisiae deletion strains, locus YJL187C, strain SWE1, stronger effect = lower value 0.991 | S. cerevisiae deletion strains, locus YJR043C, strain POL32, stronger effect = lower value 0.971 | S. cerevisiae deletion strains, locus YJR066W, strain TOR1, stronger effect = lower value 0.983 | S. cerevisiae deletion strains, locus YKL009W, strain mrt4, stronger effect = lower value 0.994 | S. cerevisiae deletion strains, locus YKL068W, stronger effect = lower value 1.01 | S. cerevisiae deletion strains, locus YKL085W, strain MDH1 (second series), stronger effect = lower value 1.01 | S. cerevisiae deletion strains, locus YKL085W, strain MDH1, stronger effect = lower value 1.01 | S. cerevisiae deletion strains, locus YKL160W, strain elf1, stronger effect = lower value 1 | S. cerevisiae deletion strains, locus YKL190W, strain CNB1, stronger effect = lower value 1.03 | S. cerevisiae deletion strains, locus YKR001C, strain vps1, stronger effect = lower value 1 | S. cerevisiae deletion strains, locus YKR026C, strain gcn3, stronger effect = lower value 0.982 | S. cerevisiae deletion strains, locus YKR091W, strain srl3, stronger effect = lower value 0.992 | S. cerevisiae deletion strains, locus YLL001W, strain dnm1, stronger effect = lower value 0.989 | S. cerevisiae deletion strains, locus YLL026W, stronger effect = lower value 0.982 | S. cerevisiae deletion strains, locus YLL041C, strain sdh2, stronger effect = lower value 0.977 | S. cerevisiae deletion strains, locus YLR027C, strain aat2, stronger effect = lower value 0.994 | S. cerevisiae deletion strains, locus YLR039C, strain RIC1, stronger effect = lower value 1.06 | S. cerevisiae deletion strains, locus YLR058C, strain SHM2, stronger effect = lower value 1.01 | S. cerevisiae deletion strains, locus YLR102C, strain apc9, stronger effect = lower value 0.998 | S. cerevisiae deletion strains, locus YLR113W, strain HOG1, stronger effect = lower value 0.991 | S. cerevisiae deletion strains, locus YLR221C, strain rsa3, stronger effect = lower value 1.01 | S. cerevisiae deletion strains, locus YLR258W, strain gsy2, stronger effect = lower value 0.995 | S. cerevisiae deletion strains, locus YLR262C, strain YPT6 (second series), stronger effect = lower value 0.992 | S. cerevisiae deletion strains, locus YLR262C, strain YPT6, stronger effect = lower value 1.02 | S. cerevisiae deletion strains, locus YLR268W, strain sec22, stronger effect = lower value 0.99 | S. cerevisiae deletion strains, locus YLR320W, strain mms22, stronger effect = lower value 0.999 | S. cerevisiae deletion strains, locus YLR330W, strain CHS5, stronger effect = lower value 1.01 | S. cerevisiae deletion strains, locus YLR342W, strain FKS1 (second series), stronger effect = lower value 1 | S. cerevisiae deletion strains, locus YLR342W, strain FKS1, stronger effect = lower value 0.972 | S. cerevisiae deletion strains, locus YLR357W, strain rsc2, stronger effect = lower value 0.962 | S. cerevisiae deletion strains, locus YLR370C, strain arc18, stronger effect = lower value 0.998 | S. cerevisiae deletion strains, locus YLR371W, strain rom2, stronger effect = lower value 1.02 | S. cerevisiae deletion strains, locus YLR384C, strain iki3, stronger effect = lower value 0.985 | S. cerevisiae deletion strains, locus YLR418C, strain cdc73, stronger effect = lower value 1.02 | S. cerevisiae deletion strains, locus YML016C, strain PPZ1, stronger effect = lower value 1.01 | S. cerevisiae deletion strains, locus YML032C, strain rad52, stronger effect = lower value 0.983 | S. cerevisiae deletion strains, locus YML120C, strain ndi1, stronger effect = lower value 0.976 | S. cerevisiae deletion strains, locus YML124C, strain tub3, stronger effect = lower value 0.996 | S. cerevisiae deletion strains, locus YMR058W, strain fet3, stronger effect = lower value 0.984 | S. cerevisiae deletion strains, locus YMR078C, strain ctf18, stronger effect = lower value 1.02 | S. cerevisiae deletion strains, locus YMR125W, strain sto1, stronger effect = lower value 0.989 | S. cerevisiae deletion strains, locus YMR129W, stronger effect = lower value 0.997 | S. cerevisiae deletion strains, locus YMR205C, strain PFK2, stronger effect = lower value 1 | S. cerevisiae deletion strains, locus YMR223W, strain ubp8, stronger effect = lower value 1 | S. cerevisiae deletion strains, locus YMR231W, strain pep5, stronger effect = lower value 0.997 | S. cerevisiae deletion strains, locus YMR307W, strain GAS1, stronger effect = lower value 1.01 | S. cerevisiae deletion strains, locus YNL067W, strain RPL9B, stronger effect = lower value 1 | S. cerevisiae deletion strains, locus YNL071W, strain lat1, stronger effect = lower value 0.979 | S. cerevisiae deletion strains, locus YNL183C, strain NPR1, stronger effect = lower value 0.984 | S. cerevisiae deletion strains, locus YNL209W, strain ssb2, stronger effect = lower value 0.995 | S. cerevisiae deletion strains, locus YNL233W, strain BNI4, stronger effect = lower value 0.99 | S. cerevisiae deletion strains, locus YNL248C, strain rpa49, stronger effect = lower value 0.982 | S. cerevisiae deletion strains, locus YNL250W, strain rad50, stronger effect = lower value 1.01 | S. cerevisiae deletion strains, locus YNL271C, strain bni1, stronger effect = lower value 0.996 | S. cerevisiae deletion strains, locus YNL298W, strain CLA4, stronger effect = lower value 1 | S. cerevisiae deletion strains, locus YNL307C, strain MCK1, stronger effect = lower value 0.997 | S. cerevisiae deletion strains, locus YNL322C, strain KRE1 (second series), stronger effect = lower value 0.973 | S. cerevisiae deletion strains, locus YNR049C, strain mso1, stronger effect = lower value 0.978 | S. cerevisiae deletion strains, locus YNR052C, strain pop2, stronger effect = lower value 0.996 | S. cerevisiae deletion strains, locus YOL006C, strain TOP1, stronger effect = lower value 1.09 | S. cerevisiae deletion strains, locus YOL012C, strain htz1 1.05 | S. cerevisiae deletion strains, locus YOL147C, strain pex11, stronger effect = lower value 1 | S. cerevisiae deletion strains, locus YOR001W, strain rrp6, stronger effect = lower value 0.987 | S. cerevisiae deletion strains, locus YOR061W, strain CKA2, stronger effect = lower value 1 | S. cerevisiae deletion strains, locus YOR069W, strain VPS5, stronger effect = lower value 1.01 | S. cerevisiae deletion strains, locus YOR070C, strain gyp1, stronger effect = lower value 1 | S. cerevisiae deletion strains, locus YOR080W, strain dia2, stronger effect = lower value 0.978 | S. cerevisiae deletion strains, locus YOR083W, strain WHI5, stronger effect = lower value 0.992 | S. cerevisiae deletion strains, locus YOR106W, strain vam3, stronger effect = lower value 0.975 | S. cerevisiae deletion strains, locus YOR136W, strain idh2, stronger effect = lower value 0.986 | S. cerevisiae deletion strains, locus YOR144C, strain elg1, stronger effect = lower value 0.988 | S. cerevisiae deletion strains, locus YOR184W, strain ser1, stronger effect = lower value 0.956 | S. cerevisiae deletion strains, locus YOR231W, strain MKK1, stronger effect = lower value 1.01 | S. cerevisiae deletion strains, locus YOR265W, strain rbl2, stronger effect = lower value 1.01 | S. cerevisiae deletion strains, locus YOR270C, strain vph1, stronger effect = lower value 1.01 | S. cerevisiae deletion strains, locus YOR290C, strain snf2, stronger effect = lower value 0.977 | S. cerevisiae deletion strains, locus YOR316C, strain cot1, stronger effect = lower value 1 | S. cerevisiae deletion strains, locus YPL051W, strain arl3, stronger effect = lower value 1.01 | S. cerevisiae deletion strains, locus YPL078C, strain atp4, stronger effect = lower value 0.955 | S. cerevisiae deletion strains, locus YPL106C, strain sse1, stronger effect = lower value 0.994 | S. cerevisiae deletion strains, locus YPL240C, strain hsp82, stronger effect = lower value 0.98 | S. cerevisiae deletion strains, locus YPL241C, strain CIN2, stronger effect = lower value 1.01 | S. cerevisiae deletion strains, locus YPL256C, strain CLN2, stronger effect = lower value 1 | S. cerevisiae deletion strains, locus YPR119W, strain clb2, stronger effect = lower value 0.992 | S. cerevisiae deletion strains, locus YPR141C, strain kar3, stronger effect = lower value 1.01 | S. cerevisiae deletion strains, locus YPR163C, strain tif3, stronger effect = lower value 1.01 | S. cerevisiae deletion strains, locus YPR167C, strain met16, stronger effect = lower value 1 | S. cerevisiae deletion strains, strain wtn01, stronger effect = lower value 0.992 | S. cerevisiae strains, strain wild type, stronger effect = lower value 1.01
